LDHA inh: inhibitors of human lactate dehydrogenase A | activity change, % (values are at about 110 or 230 µM) | 480,000 compounds, 0.15% hits | purified LDHA, NADH/diaphorase-resazurin fluorescence; stronger effect = lower value | AID 1347041; in the data active = activity change below about -30%; inconclusive = mostly about -25% to -30%;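 also: plate controls were DMSO wells for no effect and wells without enzyme for full effect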
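Resorufin fluorescence (ex540/em590), read at 0 and 20 min after diaphorase/resazurin addition, reports the NADH left after a 5 min room-temperature reaction of 2 nM human LDH5 with 0.06 mM NADH and 0.2 mM pyruvate.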
GLP1R inv ag: inverse agonists of human GLP-1 receptor; HEK293 GLP-1R CRE-luciferase, luminescence, 24 h; GLP-1R form is constitutively active; Potency, µM (highest dose often 38.3 µM), for inactives: at the highest dose activity change, negative = inhibition, most hits filed as inhibitors; 410,000 compounds, 1.6% hits; also: potency is read from the fitted curve at half-maximal effect; % is scaled to controls: 0 for no effect and ±100 for the full control effect; nearly all actives have a fitted effect of over 55% in size
Target sequence (P43220 whole entry, looked up): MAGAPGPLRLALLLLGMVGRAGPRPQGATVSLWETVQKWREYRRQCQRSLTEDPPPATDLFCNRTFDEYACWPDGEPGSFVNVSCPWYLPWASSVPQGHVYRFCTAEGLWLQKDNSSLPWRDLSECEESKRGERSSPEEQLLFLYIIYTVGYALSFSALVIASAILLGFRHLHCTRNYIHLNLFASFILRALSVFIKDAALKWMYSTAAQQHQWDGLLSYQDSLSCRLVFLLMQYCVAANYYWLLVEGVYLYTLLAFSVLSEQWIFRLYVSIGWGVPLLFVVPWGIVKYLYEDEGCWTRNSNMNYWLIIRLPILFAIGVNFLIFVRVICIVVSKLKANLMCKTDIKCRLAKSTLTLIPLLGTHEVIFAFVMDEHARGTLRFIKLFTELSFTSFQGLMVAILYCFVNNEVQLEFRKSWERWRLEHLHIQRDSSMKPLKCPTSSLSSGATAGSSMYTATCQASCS
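Luminescence readout: a drop in cAMP-driven luciferase signal flags inverse agonism at a constitutively active GLP-1R stably expressed in HEK293. Compound exposure lasted 24 hr at 37 deg C, 5% CO2.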
IDH1 R132H inh: human IDH1 R132H inhibition; O75874; Potency, µM (series often up to 76.6 µM), for inactives: top-dose activity change, negative = inhibition, actives largely listed as inhibitors; 390,000 compounds, 0.093% hits; AID 602179; IDH1-R132H enzyme, NADPH consumption, diaphorase/resazurin fluorescence; also: potency is read from the fitted curve at half-maximal effect; % is scaled to controls: 0 for no effect and ±100 for the full control effect; nearly all actives have a fitted effect of over 65% in size
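IDH1-R132H (0.5 ug/mL dispensed) in pH 7.5 Tris buffer was preincubated 30 min with compound, then given a substrate mix of 0.016 mM NADPH and 2 mM alpha-KG for 80 min at room temperature; remaining NADPH was read by diaphorase/resazurin fluorescence.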
PTHR1 agonist: agonists of human PTHR1 parathyroid hormone receptor | Q03431 | HEK293 GP2 PTHR1 cells, GloSensor cAMP luminescence, 1 h | Potency, µM (highest dose often 115 µM), without a hit: at the top dose activation, most hits filed as activators | 410,000 compounds, 0.075% hits | AID 743266; also: potency is read from the fitted curve at half-maximal effect; nearly all actives have a fitted effect of over 55% in size
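HEK-293-derived GP2 cells expressing PTHR1 and a GloSensor cAMP reporter, 3,000/well, plated overnight, given luciferin plus IBMX (each 0.5 mM as added) for 1 h at 37 °C, then compound for 1 h at 37 °C. Luminescence was read after 15 min at room temperature.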
GLP1R ag: agonists of human GLP-1 receptor; HEK293 GLP-1R CRE-luciferase, luminescence, 4-6 h; cells express a hypersensitive GLP-1R form; AID 624172; Potency, µM (top dose mostly 45.6 µM), for inactives: at the highest dose activation, actives largely listed as activators; 380,000 compounds, 0.007% hits; P43220; also: potency is read from the fitted curve at half-maximal effect; % of control where 0% means no effect
GLP1R cytotox: cytotoxic in the GLP-1 receptor inverse agonist counter-screen; HEK293 cAMP-luciferase reporter cells, luminescence, 24 h; Potency, µM (titrated, usually from 38.3 µM), without a hit: top-dose activity change, negative = inhibition, hits mostly inhibitors; 410,000 compounds, 0.13% hits; AID 624418;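 also: loss of luciferase light is scored as toxicity; potency is read from the fitted curve at half-maximal effect; % is scaled to controls: 0 for no effect and ±100 for the full control effect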
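Seeding density was 200 cells/uL; after overnight-length (12 h) culture, 23 nL compounds went on for 24 h at 37 °C. Readout used a luciferase detection reagent, luminescence taken after 12 min at room temperature.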
* = called active by the depositor; i = inactive; ? = inconclusive; . = no result given; ! = not active in a repeat. This is a sample that favours compounds with a hit; in the whole collection about 1.7% have one here. Unless noted, calls follow the shape of the dose curve; as a rule, active = well fitted curve in the direction sought with a large enough effect; inconclusive = small, poorly fitted or top-dose-only effect, or another doubt; inactive = no such curve, though single readings can be large; an effect the other way counts as inactive or inconclusive.

SMILES	LDHA inh	GLP1R inv ag	IDH1 R132H inh	PTHR1 agonist	GLP1R ag	GLP1R cytotox
NC(CCCc1ccccc1)c1ccccc1 (stereo unspecified)	5.5	.	.	.	.	.
CC1(C)CC(NC2C3CC4CC(C3)CC2C4)CC(C)(C)N1 (stereo unspecified)	0.8	3.16µM*	2.3%	i	6.0%	?
O=C(CNc1ccc(Br)cc1)Nc1cccc(S(=O)(=O)N2CCCC2)c1	-1.1	?	2.2%	-27.5%	0.4%	-18.7%
O=c1[nH][nH]c2c1[C@H](c1ccc(F)cc1)O[C@H](C1CCCCC1)C2	1.8	2.82µM*	.	-11.6%	0.4%	3.7%
Cn1c(=O)c2sccc2n(CC(=O)NCC2CCCO2)c1=O (stereo unspecified)	-40.6*	.	.	.	.	.
S=C(NCc1ccccc1)NNc1ccccc1	7.9	10µM*	3.7%	i	0.8%	8.91µM*
Cc1cccc(/C=C(/C#N)c2nc(-c3ccncc3)cs2)c1	-2.7	.	.	.	.	.
CSc1nc(Nc2ccccc2F)c(C#N)c(-c2ccccc2)n1	-3.3	.	.	.	.	.
Cc1ccc(S(=O)(=O)N(CC(=O)Nc2cccnc2)c2cccc(Br)c2)cc1	-1.9	4.47µM*	8.9%	i	3.8%	0.0%
CCCn1c2c(c(=N)c3c1CCC3)CCCC2	-36.1*	-24.7%	-7.6%	-48.1%	-1.8%	0.8%
COc1ccc(C2CCCCCN2C(=O)Cn2cnc3ccc(F)cc3c2=O)cc1 (stereo unspecified)	11.6	.	.	.	.	.
C/C(=N\N=C(c1ccccc1)c1ccccc1)c1ccco1	-6.2	?	14.4%	-6.2%	6.3%	24.8%
COCCNC(=S)N/N=C(\C)c1ccc(Cl)c(Cl)c1	0.5	?	3.4%	23.4%	23.9%	6.5%
CCOC(=O)c1c(-c2ccccc2)csc1NC(=O)c1cc(-c2cccc(OC)c2)on1	0.5	7.3%	-3.9%	39.8µM*	.	2.1%
O=C(Nc1ccc([N+](=O)[O-])cc1)C(=O)Nc1cccc(C(=O)O)c1	0.5	1.12µM*	-0.4%	-56.0%	-14.8%	-15.2%
CCCN1CCN(C(=O)C2CCN(S(=O)(=O)c3c(C)noc3/C=C/c3ccc(C)cc3)CC2)CC1	-1.9	3.16µM*	-7.1%	i	8.0%	?
Cc1c(Cl)cccc1NC(=O)CSc1ncnc2c1cnn2CCc1ccccc1	-0.4	?	4.9%	i	9.1%	-13.1%
O=C(CCc1c[nH]c2ccccc12)Nc1ccc(F)c(F)c1F	-9.8	.	.	.	.	.
CC1=C(c2ccc(C)cc2)S(=O)(=O)NC1=NCCCN1CCN(c2ccc(F)cc2)CC1	-5.3	11.2µM*	-2.1%	i	.	-11.2%
COc1ccccc1N(CC(=O)NC1CCCC1)S(C)(=O)=O	-6.2	.	.	.	.	.
Cc1ccc(N=c2scc(-c3ccccc3)n2-c2cccc(C)c2)cc1	-5.5	.	.	.	.	.
C=CCN(Cc1cccs1)C(=O)CCl	3.9	.	.	.	.	.
COc1ccccc1C1CC(c2ccccc2)=NN1C(=O)c1ccccc1 (stereo unspecified)	1.2	8.91µM*	0.0%	i	-3.7%	?
COc1ccc(OC)c(C2=Nn3c(nnc3C3CCCCC3)SC2)c1	1.9	58.9%	-6.1%	i	5.5%	12.2%
CCCC[C@@H]1CCCO[C@@](C(=O)NCc2ccccn2)(C(F)(F)F)C1	-2.2	5.01µM*	2.3%	-5.2%	-4.4%	19.0%
CC(=O)c1ccc(N2CCN(S(=O)(=O)c3cc4[nH]c(=O)c(=O)[nH]c4cc3C)CC2)cc1	-30.3*!	22.2%	-5.0%	i	-3.5%	-4.7%
